Assay results: PubChem BioAssay AID651598 (Sanford-Burnham Center for Chemical Genomics, 2012)
Values joined by “and” are separate entries in the source; they are usually repeats but may differ in a detail not shown here. Equal values may be shown once.

Each compound was assayed against C-X-C chemokine receptor type 6 (Homo sapiens) (UniProt O00574) (assay: APJ beta-arrestin recruitment blockade alongside CXCR6 – cell-based, DiscoveRx, panel, CHO-K1, counter-screen for CXCR6 antagonist project, SAR follow-up (AID 651598)). Conditions: CHO-K1 PathHunter beta-arrestin luminescence, antagonist mode; run 6, at 80 µM (top of the series).
Sequence of C-X-C chemokine receptor type 6 (Homo sapiens) (O00574 whole entry, looked up): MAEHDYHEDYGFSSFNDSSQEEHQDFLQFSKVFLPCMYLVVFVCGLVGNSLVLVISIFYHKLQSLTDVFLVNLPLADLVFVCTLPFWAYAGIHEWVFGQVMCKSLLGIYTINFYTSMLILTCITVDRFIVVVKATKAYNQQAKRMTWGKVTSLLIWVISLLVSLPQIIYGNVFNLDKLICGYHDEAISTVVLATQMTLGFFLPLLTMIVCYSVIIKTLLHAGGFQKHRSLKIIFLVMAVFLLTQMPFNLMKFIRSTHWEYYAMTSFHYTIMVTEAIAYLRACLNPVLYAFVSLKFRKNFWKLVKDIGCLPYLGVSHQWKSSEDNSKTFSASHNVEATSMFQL

SMILES	inhibition
COc1cc(C(=O)NC2CC3CCC(C2)N3CC(=O)Nc2ccccc2)cc(OC)c1OC (stereo not drawn)	57.4% and -0.766%
COc1cc(C(=O)NC2CCN(CC(=O)Nc3ccccc3)CC2)cc(OC)c1OC	20.7%
COc1cc(C(=O)NC2CC3CCCC(C2)N3CC(=O)Nc2ccccc2)cc(OC)c1OC (stereo not drawn)	85.3% and 54.2% and 27.6%
